# About 83,000 compounds went through this panel and 20% of them were active in at least one assay; those are over-represented in the sample as a whole.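 48-hour exposure, single concentration, 96-well plates; percent growth endpoint where 0 means no net growth. Active: below 10.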 Values without a mark were called inactive. Activity calls are given as the source filed them.
# How the values were obtained:
# Assay in all cases: NCI-60 one-dose screen, 48 h (100 = growth as untreated, 0 = no growth, -100 = all killed)
# Conditions in all cases: 10 µM unless noted
# [1] = tested on: NCI-H23 lung
# [2] = tested on: NCI-H226 lung
# [3] = tested on: NCI-H322M lung
# [4] = tested on: HOP-62 NSCLC
# [5] = tested on: NCI-H460 lung
# [6] = tested on: HOP-92 NSCLC
# [7] = tested on: NCI-H522 lung
# [8] = tested on: A549/ATCC NSCLC
# [9] = tested on: 786-0 renal
# [10] = tested on: COLO 205 colon
Compound,growth [1],growth [2],growth [3],growth [4],growth [5],growth [6],growth [7],growth [8],growth [9],growth [10]
CC[C@H](Nc1nc(N)nc(N)c1Cl)c1nc2cccc(NCc3ccc(C(=O)NO)cc3)c2c(=O)n1-c1ccccc1,-71.6% (active),4.53% (active),35.8%,11.6%,1.8% (active),-15.7% (active),-13.5% (active),-4.67% (active),3.36% (active),-20.1% (active)
Oc1ccc(Cl)cc1-c1cc(-c2ccccc2Cl)[nH]n1,47.8%,81.8%,65.1%,63.3%,37.1%,20.6%,27.4%,53.1%,84.7%,104%
Fc1cnccc1-c1nc2ccc3[nH]ncc3c2c2c1CCCC2,31.9%,30%,29.5%,21%,25.8%,40.7%,18.8%,14.6%,28.1%,17.6%
Cc1[nH]n(C(=O)c2ccncc2)c(=O)c1N=Nc1ccc(O)c(C(=O)O)c1,106%,86.3%,91.3%,–,114%,62.7%,104%,21.9%,–,113%
Cc1ccc2cc3c(NC(=O)c4cccnc4)nn(C)c3nc2c1,90%,85.3%,89.4%,–,98.2%,81.5%,67.1%,95.7%,98.6%,85.5%
O=[N+]([O-])c1cccc(N=C(Nc2cccc([N+](=O)[O-])c2)c2ccccc2)c1,86.4%,91.6%,81.2%,–,102%,47.4%,59.5%,79.9%,83.6%,109%
CCCCCCCCCCCCCCC(C(=O)OCC)C(=O)OCC,105%,93.3%,104%,–,109%,105%,92.6%,109%,115%,115%
Cc1cc(N=Nc2ccc(-c3ccc(N=Nc4ccc(O)c(C(=O)O)c4)cc3)cc2)c(N)c(N=Nc2ccc(C(=O)O)cc2)c1N,93.4%,92.4%,99.9%,–,117%,71.8%,85.2%,102%,84.4%,108%
COc1ccc(Br)c2ccccc12,109%,106%,117%,–,114%,93.9%,97.9%,104%,115%,120%
Cc1c(O)c(=O)n(-c2ccccc2)n1C,101%,100%,108%,–,118%,96.3%,110%,105%,101%,111%
CN1CCN(c2ccc(N3Cc4ccccc4OC4=C3C(=O)c3c(O)ccc(O)c3C4=O)cn2)CC1,–,35.2%,4.57% (active),1.99% (active),-22.4% (active),-58.7% (active),-53.3% (active),-4.29% (active),-77.4% (active),-77.1% (active)
CC1=C(O)C(=O)C(c2c(C)cc(C)c(Br)c2C)=C(O)C1=O,40.7%,83.3%,71.5%,–,35.5%,83.7%,66.8%,44.1%,56.8%,75.8%
CS(=O)(=O)Nc1cc(-c2cc3ncc(C#N)c(Nc4ccc(Oc5ccccc5)c(Cl)c4)c3s2)cnc1Cl,56.6%,64.3%,26.9%,–,21.7%,45.6%,32.4%,55.2%,–,66.9%
Cc1c(C)c(C)c([N+](=O)[O-])c([N+](=O)[O-])c1C,107%,104%,116%,–,108%,69%,98.7%,93.4%,93.6%,115%
c1ccc2c(Cc3csc4ccccc34)csc2c1,84.7%,95.1%,87.2%,–,104%,77.7%,65.3%,83%,93.8%,–
O=C(N=Nc1c(Cl)c(O)c2ccccc2c1O)C(=O)Nc1cccc(C(F)(F)F)c1,71.5%,88.5%,63.4%,–,79.8%,79.2%,8.55% (active),87.1%,90.3%,–
CC(C)c1ccc(Cn2ccc3c4c(N)nc(NC5CC5)nc4ccc32)cc1,-71.3% (active),-73.3% (active),-93.2% (active),–,-84.2% (active),-88.2% (active),-81.8% (active),-80.9% (active),-91.6% (active),-78% (active)
CCCc1cc2c(cc1CN(Cc1cc3c(cc1CCC)OCO3)C(=N)OCC)OCO2,79.8%,86.4%,91.9%,–,75.5%,55%,54.2%,71.8%,89.7%,93.6%
COc1ccc(/C(=C\c2cc(OC)c(OC)c(OC)c2)C(=O)Nc2nc3ccc(Cl)cc3s2)cc1,94.4%,83.2%,82.5%,–,117%,86.8%,74.9%,81%,91.3%,108%
Fc1ccc2c(CN3CCO[C@H](COc4cccc(Cl)c4)C3)c[nH]c2c1,75.5%,64.9%,74.6%,–,30.2%,45.2%,36.3%,44.4%,27.2%,69.1%
Cc1n(Cc2ccc3ccccc3n2)cc[n+]1Cc1ccc2ccccc2c1,2.01% (active),12.7%,26%,–,10.2%,-6.1% (active),3.95% (active),33.5%,63.3%,-38.4% (active)

# Source: PubChem BioAssay (NCI)
